Data: PubChem BioAssay AID1159580 (chemical genetic matrix, 2015)
Among all 5,500 compounds or so, about 2,000 (36%) were called active. Roughly 18% stayed inconclusive and do not appear here. No stated cut-off is given here; in the data, active means normalized growth mostly below about 0.91 (no sharp cut-off); inconclusive means no clear call, values can overlap the other calls; inactive means mostly above about 0.92. The list shows a part of the results.

Assay: chemical genetic growth profiling, strain panel (AID 1159580);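 further: tested at 20 µM; growth read once vehicle control cultures reached saturation at 30 °C; 1 = growth at the plate median or of vehicle wells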
Settings: S. cerevisiae deletion strains, growth OD
[1] = locus YDL101C, strain DUN1, stronger effect = lower value
[2] = locus YHR030C, strain SLT2, stronger effect = lower value

Measured: normalized growth

COC(=O)c1ccc([N+](=O)[O-])cc1Cl
inactive: locus YAL013W, strain DEP1, stronger effect = lower value 0.991 | locus YBR229C, strain ROT2, stronger effect = lower value 0.998 | locus YCL061C, strain MRC1, stronger effect = lower value 1 | [1] 0.989 | locus YDL134C, strain PPH21, stronger effect = lower value 0.983 | locus YDR150W, strain NUM1, stronger effect = lower value 0.923 | locus YEL061C, strain CIN8, stronger effect = lower value 0.988 | locus YGR078C, strain PAC10, stronger effect = lower value 0.993 | [2] 0.989 | locus YHR087W, strain rtc3, stronger effect = lower value 1.01 | locus YJL187C, strain SWE1, stronger effect = lower value 0.991 | locus YJR043C, strain POL32, stronger effect = lower value 1.02 | locus YJR075W, strain HOC1, stronger effect = lower value 0.996 | locus YLR039C, strain RIC1, stronger effect = lower value 0.983 | locus YLR058C, strain SHM2 (second series), stronger effect = lower value 0.983 | locus YLR085C, strain ARP6, stronger effect = lower value 0.881 | locus YLR262C, strain YPT6, stronger effect = lower value 1 | locus YML094W, strain GIM5, stronger effect = lower value 0.964 | locus YMR219W, strain ESC1, stronger effect = lower value 0.992 | locus YMR263W, strain SAP30, stronger effect = lower value 0.992 | locus YMR307W, strain GAS1, stronger effect = lower value 1.05 | locus YNL128W, strain TEP1, stronger effect = lower value 0.985 | locus YNL153C, strain GIM3, stronger effect = lower value 1.01 | locus YNL298W, strain CLA4 (second series), stronger effect = lower value 0.97 | locus YNL322C, strain KRE1, stronger effect = lower value 1 | locus YNR030W, strain Alg12, stronger effect = lower value 1.01 | locus YOL006C, strain TOP1, stronger effect = lower value 0.756 | locus YPL055C, strain LGE1, stronger effect = lower value 0.95 | locus YPL241C, strain CIN2, stronger effect = lower value 0.992 | locus YPR135W, strain CTF4, stronger effect = lower value 1.03

COc1cc(C(=O)Oc2c(Cl)cc(Cl)cc2C=Nc2ccc([N+](=O)[O-])cc2C#N)cc(OC)c1OC
active: locus YDL214C, strain PRR2, stronger effect = lower value 0.56 | locus YDR477W, strain SNF1, stronger effect = lower value 0.598 | locus YER123W, strain YCK3, stronger effect = lower value 0.352 | locus YER133W, strain GLC7, stronger effect = lower value 0.553 | locus YFR019W, strain FAB1, stronger effect = lower value 0.593 | locus YGR040W, strain KSS1, stronger effect = lower value 0.622 | locus YGR052W, strain FMP48, stronger effect = lower value 0.508 | locus YGR092W, strain DBF2, stronger effect = lower value 0.302 | [2] 0.324 | locus YHR079C, strain IRE1, stronger effect = lower value 0.371 | locus YHR082C, strain KSP1, stronger effect = lower value 0.497 | locus YHR205W, strain SCH9, stronger effect = lower value 0.429 | locus YJL095W, strain BCK1, stronger effect = lower value 0.408 | locus YJL157C, strain FAR1, stronger effect = lower value 0.565 | locus YJR066W, strain TOR1, stronger effect = lower value 0.366 | locus YKL048C, strain ELM1, stronger effect = lower value 0.765 | locus YKL067W, strain YNK1, stronger effect = lower value 0.558 | locus YKL101W, strain HSL1, stronger effect = lower value 0.654 | locus YKL203C, strain TOR2, stronger effect = lower value 0.678 | locus YLR113W, strain HOG1, stronger effect = lower value 0.458 | locus YLR133W, strain CKI1, stronger effect = lower value 0.543 | locus YLR403W, strain SFP1, stronger effect = lower value 0.439 | locus YML070W, strain DAK1, stronger effect = lower value 0.544 | locus YMR205C, strain PFK2 (second series), stronger effect = lower value 0.59 | locus YNL020C, strain ARK1, stronger effect = lower value 0.503 | locus YNL183C, strain NPR1, stronger effect = lower value 0.465 | locus YNL307C, strain MCK1 (second series), stronger effect = lower value 0.5 | locus YOL136C, strain PFK27, stronger effect = lower value 0.492 | locus YOR061W, strain CKA2, stronger effect = lower value 0.439 | locus YOR119C, strain RIO1, stronger effect = lower value 0.549 | locus YOR231W, strain MKK1, stronger effect = lower value 0.46 | locus YPL031C, strain PHO85, stronger effect = lower value 0.572 | locus YPL153C, strain RAD53, stronger effect = lower value 0.581 | locus YPL204W, strain HRR25, stronger effect = lower value 0.548 | locus YPL256C, strain CLN2, stronger effect = lower value 0.431
inactive: locus YAR019C, strain CDC15, stronger effect = lower value 0.988 | locus YBL105C, strain PKC1, stronger effect = lower value 0.972 | locus YBR135W, strain CKS1, stronger effect = lower value 0.969 | locus YBR136W, strain MEC1, stronger effect = lower value 0.988 | locus YBR160W, strain CDC28, stronger effect = lower value 0.974 | locus YDL017W, strain CDC7, stronger effect = lower value 0.974 | locus YDL028C, strain MPS1, stronger effect = lower value 0.977 | [1] 0.987 | locus YDL108W, strain KIN28, stronger effect = lower value 0.982 | locus YDL132W, strain cdc53, stronger effect = lower value 0.967 | locus YDR052C, strain DBF4, stronger effect = lower value 0.989 | locus YDR054C, strain cdc34, stronger effect = lower value 0.968 | locus YDR226W, strain ADK1, stronger effect = lower value 0.978 | locus YFL009W, strain cdc4, stronger effect = lower value 0.961 | locus YFL029C, strain CAK1, stronger effect = lower value 0.983 | locus YFR003C, strain YPI1, stronger effect = lower value 0.975 | locus YFR028C, strain CDC14, stronger effect = lower value 0.973 | locus YIL147C, strain SLN1, stronger effect = lower value 0.979 | locus YJL128C, strain PBS2, stronger effect = lower value 0.928 | locus YJR016C, strain ILV3, stronger effect = lower value 0.986 | locus YJR066W, strain TOR1 (second series), stronger effect = lower value 0.812 | locus YKL193C, strain SDS22, stronger effect = lower value 0.965 | locus YMR001C, strain CDC5, stronger effect = lower value 0.98 | locus YMR277W, strain FCP1, stronger effect = lower value 0.97 | locus YNL006W, strain LST8, stronger effect = lower value 0.991 | locus YNL161W, strain CBK1, stronger effect = lower value 0.98 | locus YNL207W, strain RIO2, stronger effect = lower value 0.981 | locus YNL222W, strain SSU72, stronger effect = lower value 0.975 | locus YOL078W, strain AVO1, stronger effect = lower value 0.975 | locus YOR329C, strain SCD5, stronger effect = lower value 0.971 | locus YPL209C, strain IPL1, stronger effect = lower value 0.976 | locus YPR025C, strain CCL1, stronger effect = lower value 0.963 | locus YPR106W, strain ISR1, stronger effect = lower value 0.971 | locus YPR111W, strain DBF20, stronger effect = lower value 0.945 | strain NNK1, stronger effect = lower value 0.979 | strain TSCII, stronger effect = lower value 0.98
